The source of these data is PubChem BioAssay AID624405 (Broad Institute, 2012).

Screen size: about 1,900 compounds; about 250 (13%) were called active. Another 4% or so got no clear call; they are omitted.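 How the source made its calls: active means fitted curve reaches 40% rescue activity at or below the top valid dose, in every test run; inconclusive means test runs disagree, some active and some inactive; inactive means every run misses the threshold or moves the wrong way.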 Only a sample is shown. Results with a measured potency or affinity are listed apart.

The assay is described as follows: suppressors of statin myotoxicity in myotubes, dose response, cell-based, C2C12 myotubes, ATP luminescence, cherry pick (AID 624405).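 Further: myotubes are challenged with simvastatin at 10 µM to lower ATP.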 The conditions noted are these: C2C12 myotubes + simvastatin, 48 h, scaled: DMSO wells 0, geranylgeraniol wells 100; series mostly up to 19.5 µM.
On to `Cc1ccc(Cn2ncc3c(NCCCN(C)C)ncnc32)cc1`, for which the outcome was inactive.

As for `Clc1ccc(Cn2ncc3c(N4CCOCC4)ncnc32)cc1`, the outcome was inactive.

For the molecule `CCC(C)Nc1ncnc2c1cnn2Cc1ccc(Cl)cc1` (configuration not stated), the outcome was inactive. Under `CC(C)CNc1ncnc2c1cnn2Cc1ccc(Cl)cc1` stands “inactive”. Under `CCN(CC)c1ncnc2c1cnn2Cc1ccc(Cl)cc1` stands “inactive”; under `Cc1ccc(Cn2ncc3c(N4CCCC4)ncnc32)cc1`, “inactive”. The value for `COc1ccccc1N1CCN(C(=O)c2cc(-c3ccc(F)cc3)[nH]c2C)CC1` was “inactive”; that for `COc1cc(C)c(S(=O)(=O)n2ccc(C)n2)cc1C` was “inactive”; that for `C[C@@H]1CN([C@@H](C)CO)C(=O)c2cc(C3=CCCCC3)cnc2O[C@H]1CN(C)Cc1ccccc1F` was “inactive”. For `CC(=O)Nc1sc2c(c1C#N)CCC(C)C2` (configuration not stated), the outcome was inactive. Under `Cc1noc(C)c1NC(=O)Nc1ccc2c(c1)CC(=O)N([C@H](C)CO)C[C@H](C)[C@@H](CN(C)Cc1ccc(Oc3ccccc3)cc1)O2` stands “inactive”. Consider `C[C@H]1CCCCO[C@H](CN(C)S(=O)(=O)c2cccs2)[C@@H](C)CN([C@@H](C)CO)C(=O)c2cc(NC(=O)Nc3ccc(F)cc3)ccc2O1`, for which the result was inactive. Under `C[C@H](CO)N1C[C@H](C)[C@H](CN(C)Cc2ccc(Oc3ccccc3)cc2)Oc2ccc(NC(=O)Nc3ccc(C(F)(F)F)cc3)cc2CC1=O` stands “inactive”; under `C[C@H](CO)N1C[C@H](C)[C@@H](CN(C)Cc2ccc(-c3ccccc3)cc2)Oc2ccc(NC(=O)c3ccncc3)cc2CC1=O`, “inactive”. The value for `Cc1c(Cl)cccc1NC(=O)CNC(=O)Cc1n[nH]c(=O)c2ccccc12` was “inactive”; that for `C[C@@H]1CCCCO[C@@H](CN(C)C(=O)Nc2cccc3ccccc23)[C@H](C)CN([C@H](C)CO)C(=O)c2cc(NS(=O)(=O)c3ccc(Cl)cc3)ccc2O1` was “inactive”; that for `O=C(Nc1ccc(S(=O)(=O)N2CCCCCC2)cc1)c1ccco1` was “inactive”. The value for `N#Cc1nc(COc2ccccc2)oc1N1CCOCC1` was “inactive”; that for `N#Cc1nc(-c2ccco2)oc1NCCCn1ccnc1` was “inactive”. On to `CCCOc1cc(C)c(Cl)cc1S(=O)(=O)N(CC)CC`, for which the result was inactive. Under `Cc1ccc(S(=O)(=O)Nc2ccc3c(c2)C(=O)N([C@@H](C)CO)C[C@@H](C)[C@H](CN(C)Cc2ccc(Cl)c(Cl)c2)O3)cc1` stands “inactive”; under `C[C@@H]1CCCCO[C@H](CN(C)C(=O)Nc2ccc(F)cc2)[C@H](C)CN([C@@H](C)CO)C(=O)c2cc(NC(=O)Cc3ccccc3)ccc2O1`, “inactive”; under `CC(C)c1ccc(CNc2nc3nc4c(c(=O)n3[nH]2)CCC4)cc1`, “inactive”. For `Cc1ccc(S(=O)(=O)Nc2ccc3c(c2)CC(=O)N([C@@H](C)CO)C[C@H](C)[C@@H](CN(C)S(=O)(=O)c2cccs2)O3)cc1`, the outcome was inactive. The value for `CN(CC(=O)NCc1ccco1)CC(=O)Nc1ccc(F)c(F)c1F` was “inactive”; that for `COc1cc(NC(=O)COC(=O)c2cc(S(=O)(=O)N3CCOCC3)ccc2F)cc(OC)c1` was “inactive”. Take `COc1cc2c(C(=O)NCCCN3CCN(c4cccc(Cl)c4)CC3)cn(C)c(=O)c2cc1OC`: the result was inactive. The value for `COc1ccc(S(=O)(=O)Nc2ccc3c(c2)C(=O)N([C@@H](C)CO)C[C@@H](C)[C@H](CN(C)C(=O)Nc2cccc4ccccc24)OCCCC[C@@H](C)O3)cc1` was “inactive”; that for `COc1cccc(NC(=O)CSc2nc(C)cs2)c1` was “inactive”; that for `Cc1csc(SCC(=O)Nc2cccc(S(=O)(=O)N3CCCC3)c2)n1` was “inactive”. The value for `COc1ccc(S(=O)(=O)Nc2cccc3c2O[C@H](CN(C)C(=O)Nc2ccc(C(F)(F)F)cc2)[C@H](C)CN([C@H](C)CO)C3=O)cc1` was “inactive”; that for `C[C@H](CO)N1C[C@H](C)[C@H](CN(C)Cc2ccc(Oc3ccccc3)cc2)Oc2ccc(NC(=O)Nc3ccc(F)cc3)cc2CC1=O` was “inactive”. For the molecule `C[C@@H]1CN([C@@H](C)CO)C(=O)c2cc(C#Cc3ccccc3F)cnc2O[C@H]1CN(C)S(=O)(=O)c1ccccc1F`, the result was inactive. With `CCN(CC)CC(=O)n1c2c(c3ccccc31)CCCC2`, the result was inactive. The value for `Clc1ccc(Cn2ncc3c(NCc4ccccc4)ncnc32)cc1` was “inactive”; that for `O=C(Nc1ccc(S(=O)(=O)N2CCC(C(=O)NC3CCCCC3)CC2)cc1)c1ccco1` was “inactive”; that for `Nc1ccc2c(S(=O)(=O)O)cccc2c1S(=O)(=O)O` was “inactive”. With `O=C(Cn1nnc(-c2ccncc2)n1)N(C1CCCCC1)C1CCCCC1`, the outcome was inactive.

Consider `COCCn1nnnc1CN(CCc1ccc(OC)c(OC)c1)Cc1cc2ccc(C)cc2[nH]c1=O`, for which the result was inactive.

Consider `COc1ccc(NC(=O)Nc2ccc3c(c2)CC(=O)N([C@@H](C)CO)C[C@@H](C)[C@H](CN(C)C(=O)Nc2cccc4ccccc24)O3)cc1`, for which the outcome was inactive. The value for `O=C(CCC1COc2ccccc2O1)Nc1ccccn1` (configuration not stated) was “inactive”; that for `C[C@@H]1CCCCO[C@@H](CN(C)S(=O)(=O)c2ccc(Cl)cc2)[C@@H](C)CN([C@@H](C)CO)C(=O)c2cc(NS(C)(=O)=O)ccc2O1` was “inactive”; that for `C[C@@H]1CCCCO[C@@H](CN(C)S(=O)(=O)c2ccc(Cl)cc2)[C@@H](C)CN([C@H](C)CO)C(=O)c2cc(NS(C)(=O)=O)ccc2O1` was “inactive”. For the molecule `CCC(=O)c1ccc(OCC(=O)O)cc1`, the result was inactive. The value for `COc1cc(OC)cc(-c2nc3nc(C)c(CCC(=O)O)c(C)n3n2)c1` was “inactive”; that for `O=C(CSc1nnc2ccccn12)NNC(=O)c1cccc(Cl)c1` was “inactive”. Under `COC(=O)c1ccc(CSc2nc3c(cnn3-c3ccc(C)c(C)c3)c(=O)[nH]2)o1` stands “inactive”. Under `COc1ccc(S(=O)(=O)Nc2ccc3c(c2)C(=O)N([C@H](C)CO)C[C@H](C)[C@@H](CN(C)S(=O)(=O)c2ccc(F)cc2)OCCCC[C@H](C)O3)cc1` stands “inactive”; under `COc1ccc(CC(=O)Nc2cc(C)on2)cc1`, “inactive”; under `C[C@@H]1CCCCO[C@H](CN(C)C(=O)Cc2ccccc2)[C@@H](C)CN([C@@H](C)CO)C(=O)c2cc(NS(=O)(=O)c3cn(C)cn3)ccc2O1`, “inactive”. Regarding `O=S(=O)(c1ccccc1C(F)(F)F)N1CCN(S(=O)(=O)c2ccccc2C(F)(F)F)CC1`, the outcome was inactive. Under `CN1C(=O)c2cc(NC(=O)c3cnccn3)ccc2OC[C@H]2O[C@H](CC(=O)NCC3CCCCC3)CC[C@H]21` stands “inactive”.
